Values without a mark were called inactive.

Holding throughout (assay): log2 ratio of Biotin-Ahx-Ub-VS probe labelling (fragment/DMSO); higher = less target engagement (more negative = stronger competition), active = hit call of the paper (q ≤ 0.05, log2 ratio ≤ -1)
Conditions in all cases: compound concentration: 200 uM; treatment time: 3 h

One experiment deals with T1, OTUD6B (UniProt Q8N6M0).
T1 sequence (whole entry): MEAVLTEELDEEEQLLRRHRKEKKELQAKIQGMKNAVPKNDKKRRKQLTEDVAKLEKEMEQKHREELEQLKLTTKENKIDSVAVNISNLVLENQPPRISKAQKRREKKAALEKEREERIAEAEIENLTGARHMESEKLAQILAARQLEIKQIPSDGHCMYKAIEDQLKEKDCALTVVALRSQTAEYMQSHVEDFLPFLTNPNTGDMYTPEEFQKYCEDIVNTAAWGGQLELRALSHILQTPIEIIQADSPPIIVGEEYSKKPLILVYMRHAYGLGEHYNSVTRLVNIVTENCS
In outline: (§1)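 The table lists average log2 ratios of fragment over vehicle, from an unpaired t-test on global-median-normalised Spectronaut label-free quantities. Proteins with ≥2 unique peptides were used. Samples were HEK293T lysate (495 µg) treated in triplicate with fragment at 200 µM or vehicle for 3 h, then with Biotin-Ahx-Ub-VS (0.5 µM final) for 1 h, with labelled DUBs NeutrAvidin-enriched and run by diaPASEF LC-MS/MS.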

Another experiment concerns the target T2, OTUD7B (UniProt Q6GQQ9).
T2 sequence (whole entry): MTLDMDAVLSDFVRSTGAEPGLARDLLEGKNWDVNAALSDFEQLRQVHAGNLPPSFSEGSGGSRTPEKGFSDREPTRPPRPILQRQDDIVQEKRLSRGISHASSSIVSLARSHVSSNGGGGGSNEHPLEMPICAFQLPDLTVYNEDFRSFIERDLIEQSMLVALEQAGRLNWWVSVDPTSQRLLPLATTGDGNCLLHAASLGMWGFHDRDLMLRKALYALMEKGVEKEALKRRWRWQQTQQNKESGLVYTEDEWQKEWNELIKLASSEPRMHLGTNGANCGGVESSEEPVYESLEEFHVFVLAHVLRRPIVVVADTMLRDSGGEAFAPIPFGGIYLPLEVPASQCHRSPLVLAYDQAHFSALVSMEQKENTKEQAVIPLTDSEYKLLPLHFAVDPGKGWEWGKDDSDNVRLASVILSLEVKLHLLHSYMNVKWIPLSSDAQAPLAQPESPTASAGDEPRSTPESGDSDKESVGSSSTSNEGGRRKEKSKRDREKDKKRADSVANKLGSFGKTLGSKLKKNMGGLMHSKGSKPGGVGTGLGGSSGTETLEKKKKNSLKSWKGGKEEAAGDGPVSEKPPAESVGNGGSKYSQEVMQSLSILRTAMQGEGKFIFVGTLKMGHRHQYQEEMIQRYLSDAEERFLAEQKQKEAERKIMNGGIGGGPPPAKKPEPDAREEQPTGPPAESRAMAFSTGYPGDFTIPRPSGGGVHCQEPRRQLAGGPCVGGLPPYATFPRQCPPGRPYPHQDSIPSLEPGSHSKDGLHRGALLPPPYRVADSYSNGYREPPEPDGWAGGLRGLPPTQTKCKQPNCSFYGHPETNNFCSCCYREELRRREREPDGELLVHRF
In short, it runs like this:
as §1

In another experiment the target is PRPF8 (UniProt Q6P2Q9). In outline: as §1
The target in another experiment is T3, PSMD7 (UniProt P51665).
T3 sequence (whole entry): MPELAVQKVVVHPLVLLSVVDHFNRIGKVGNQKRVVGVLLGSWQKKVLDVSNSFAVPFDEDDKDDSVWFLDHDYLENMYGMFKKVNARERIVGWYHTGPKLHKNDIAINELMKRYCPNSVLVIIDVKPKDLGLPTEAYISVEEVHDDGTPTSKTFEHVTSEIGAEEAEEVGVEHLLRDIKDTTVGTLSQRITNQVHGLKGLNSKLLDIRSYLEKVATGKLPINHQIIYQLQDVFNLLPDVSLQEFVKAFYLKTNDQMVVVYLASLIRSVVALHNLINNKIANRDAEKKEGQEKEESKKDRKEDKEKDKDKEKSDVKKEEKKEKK
In short, it runs like this: as §1

A further experiment has as its target UCHL1 (UniProt P09936). In outline: as §1
For the next experiment, the target named is T4, UCHL3 (UniProt P15374).
T4 sequence (whole entry): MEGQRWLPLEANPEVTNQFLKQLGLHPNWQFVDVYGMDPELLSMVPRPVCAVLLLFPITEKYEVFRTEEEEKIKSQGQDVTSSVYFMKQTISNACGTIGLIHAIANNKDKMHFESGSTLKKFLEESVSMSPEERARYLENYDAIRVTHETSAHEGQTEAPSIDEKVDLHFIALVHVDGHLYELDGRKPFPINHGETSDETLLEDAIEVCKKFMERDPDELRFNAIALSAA
In short, it runs like this: as §1

The next experiment deals with T5, UCHL5 (UniProt Q9Y5K5).
T5 sequence (whole entry): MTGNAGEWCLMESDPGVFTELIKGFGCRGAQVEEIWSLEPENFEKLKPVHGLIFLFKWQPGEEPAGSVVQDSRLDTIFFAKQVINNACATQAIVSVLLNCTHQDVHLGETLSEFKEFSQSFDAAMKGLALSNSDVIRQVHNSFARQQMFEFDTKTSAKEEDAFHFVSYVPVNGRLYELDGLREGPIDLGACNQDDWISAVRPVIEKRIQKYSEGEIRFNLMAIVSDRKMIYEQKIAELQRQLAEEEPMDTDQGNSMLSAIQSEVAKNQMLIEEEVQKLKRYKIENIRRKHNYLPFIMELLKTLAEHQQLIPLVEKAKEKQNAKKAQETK
In outline:
as §1

A further experiment addresses USP10 (UniProt Q14694). In outline:
as §1

For the next experiment, the target named is T6, USP15 (UniProt Q9Y4E8).
T6 sequence (whole entry): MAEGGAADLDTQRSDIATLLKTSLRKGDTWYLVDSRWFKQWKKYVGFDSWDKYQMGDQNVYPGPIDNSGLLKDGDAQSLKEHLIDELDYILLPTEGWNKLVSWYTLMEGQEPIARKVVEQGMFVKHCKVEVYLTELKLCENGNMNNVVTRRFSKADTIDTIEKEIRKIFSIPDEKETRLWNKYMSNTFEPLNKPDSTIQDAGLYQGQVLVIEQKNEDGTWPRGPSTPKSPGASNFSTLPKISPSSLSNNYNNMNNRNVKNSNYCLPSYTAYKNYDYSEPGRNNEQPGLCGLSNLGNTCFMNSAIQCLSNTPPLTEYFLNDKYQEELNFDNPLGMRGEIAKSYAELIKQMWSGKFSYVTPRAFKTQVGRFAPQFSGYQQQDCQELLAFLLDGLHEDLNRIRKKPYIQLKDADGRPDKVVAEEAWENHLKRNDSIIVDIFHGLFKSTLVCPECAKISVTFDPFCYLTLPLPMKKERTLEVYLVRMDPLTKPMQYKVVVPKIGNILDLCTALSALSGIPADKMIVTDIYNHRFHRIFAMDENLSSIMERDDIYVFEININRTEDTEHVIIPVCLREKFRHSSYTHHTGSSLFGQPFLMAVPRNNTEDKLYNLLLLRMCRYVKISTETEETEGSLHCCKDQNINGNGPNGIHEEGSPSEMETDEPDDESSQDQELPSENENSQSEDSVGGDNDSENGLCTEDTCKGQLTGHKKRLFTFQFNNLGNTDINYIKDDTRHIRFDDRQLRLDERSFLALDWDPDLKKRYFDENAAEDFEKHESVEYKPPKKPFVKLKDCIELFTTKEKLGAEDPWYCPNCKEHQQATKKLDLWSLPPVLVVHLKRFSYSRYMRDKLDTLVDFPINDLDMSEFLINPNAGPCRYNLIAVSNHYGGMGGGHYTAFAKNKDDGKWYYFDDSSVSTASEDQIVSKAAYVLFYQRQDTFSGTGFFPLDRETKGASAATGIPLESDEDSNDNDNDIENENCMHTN
In short, it runs like this:
as §1

The next experiment has as its target USP16 (UniProt Q9Y5T5). In outline: as §1

Sequence of UCHL1 (P09936 whole entry, looked up): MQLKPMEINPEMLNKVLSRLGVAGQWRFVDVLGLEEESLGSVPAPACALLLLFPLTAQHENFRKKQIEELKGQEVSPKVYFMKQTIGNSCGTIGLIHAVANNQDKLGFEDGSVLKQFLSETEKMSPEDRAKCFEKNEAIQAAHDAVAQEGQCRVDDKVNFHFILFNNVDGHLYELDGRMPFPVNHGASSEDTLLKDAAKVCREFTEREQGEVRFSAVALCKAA
Sequence of USP16 (Q9Y5T5 whole entry, looked up): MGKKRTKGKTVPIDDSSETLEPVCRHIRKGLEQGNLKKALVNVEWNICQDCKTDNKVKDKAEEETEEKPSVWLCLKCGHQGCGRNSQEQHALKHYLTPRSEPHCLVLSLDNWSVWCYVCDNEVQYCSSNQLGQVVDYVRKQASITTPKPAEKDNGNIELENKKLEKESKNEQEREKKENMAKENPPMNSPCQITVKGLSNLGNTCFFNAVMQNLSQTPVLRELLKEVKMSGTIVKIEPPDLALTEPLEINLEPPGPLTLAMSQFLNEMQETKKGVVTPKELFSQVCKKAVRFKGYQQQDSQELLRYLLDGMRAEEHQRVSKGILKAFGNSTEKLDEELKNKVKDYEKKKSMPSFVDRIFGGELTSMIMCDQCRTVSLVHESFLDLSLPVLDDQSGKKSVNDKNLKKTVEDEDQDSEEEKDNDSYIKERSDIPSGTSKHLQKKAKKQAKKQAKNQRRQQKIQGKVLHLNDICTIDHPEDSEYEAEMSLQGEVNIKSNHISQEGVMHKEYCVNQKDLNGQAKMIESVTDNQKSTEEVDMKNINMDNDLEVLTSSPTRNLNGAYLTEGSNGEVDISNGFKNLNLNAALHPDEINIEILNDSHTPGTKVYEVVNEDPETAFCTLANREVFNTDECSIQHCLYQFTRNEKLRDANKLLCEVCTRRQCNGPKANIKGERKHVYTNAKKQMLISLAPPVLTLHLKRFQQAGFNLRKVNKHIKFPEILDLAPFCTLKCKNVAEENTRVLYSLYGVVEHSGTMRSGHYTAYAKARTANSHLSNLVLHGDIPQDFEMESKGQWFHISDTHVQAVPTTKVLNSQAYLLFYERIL
Sequence of USP10 (Q14694 whole entry): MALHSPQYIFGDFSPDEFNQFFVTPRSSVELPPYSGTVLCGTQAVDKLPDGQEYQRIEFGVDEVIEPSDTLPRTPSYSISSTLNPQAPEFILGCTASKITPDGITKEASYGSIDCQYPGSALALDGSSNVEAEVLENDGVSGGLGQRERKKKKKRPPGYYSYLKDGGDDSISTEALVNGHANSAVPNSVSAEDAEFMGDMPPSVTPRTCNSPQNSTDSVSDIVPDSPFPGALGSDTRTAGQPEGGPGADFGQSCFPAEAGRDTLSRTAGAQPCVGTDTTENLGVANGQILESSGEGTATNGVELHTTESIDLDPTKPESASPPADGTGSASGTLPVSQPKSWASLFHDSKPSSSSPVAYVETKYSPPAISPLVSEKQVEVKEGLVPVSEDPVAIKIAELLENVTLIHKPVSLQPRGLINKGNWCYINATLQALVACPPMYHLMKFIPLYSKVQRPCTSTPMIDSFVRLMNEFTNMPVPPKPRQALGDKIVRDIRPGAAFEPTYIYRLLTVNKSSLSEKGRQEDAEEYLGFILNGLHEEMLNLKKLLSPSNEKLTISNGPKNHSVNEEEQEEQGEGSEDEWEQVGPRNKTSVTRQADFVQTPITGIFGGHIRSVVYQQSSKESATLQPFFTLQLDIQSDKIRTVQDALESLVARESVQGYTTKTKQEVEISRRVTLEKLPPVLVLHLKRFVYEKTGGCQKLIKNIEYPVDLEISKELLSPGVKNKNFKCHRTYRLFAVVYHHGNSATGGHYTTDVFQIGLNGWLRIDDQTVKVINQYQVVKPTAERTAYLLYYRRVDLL

Take `O=C(CCl)Nc1cc(Cl)ccc1-n1cncn1`: the “log2 ratio of Biotin-Ahx-Ub-VS probe labelling” value in the experiment with OTUD6B is -1.04 (active); with OTUD7B it was -2.08 (active); in the experiment with PRPF8, -0.132; with PSMD7, -0.143; with UCHL1 it was -1.89 (active); with UCHL3, -0.609. The “log2 ratio of Biotin-Ahx-Ub-VS probe labelling” value in the experiment with UCHL5 is -1.18 (active); in the experiment with USP10, -0.141; with USP15 it was -1.26 (active); with USP16, 0.0892.

The record behind these values is the supplement of paper PMC11732987, “Enantioselective OTUD7B fragment discovery through chemoproteomics screening and high-throughput optimisation” (Communications Chemistry, 2025).
